Assay outcomes as filed in PubChem.
PINK1 expr mod: PINK1 expression modulation | PINK1 immunofluorescence, high-content cytometry, 24 h | Potency, µM (titrated, usually from 76.6 µM), inactives show at the highest dose activation (PINK1 increase), actives largely listed as activators | actives 0.2% (n = 410,000) | AID 624263; active means well fitted activation curve with a large enough effect; inconclusive means small, poorly fitted or top-dose-only effect; cell line not stated here; further: % of control where 0% means no effect; nearly all actives have a fitted effect of over 65% in size
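Stable cell line, 250 cells/well, 12 h attachment; compounds pinned at 5 concentrations, 24 h; CCCP control. Fixed with nuclear dye, primary antibodies 12 h at 10 degrees C, secondary plus cell stain; laser-scanning cytometer read.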
Epigenetic reg: regulators of epigenetic silencing causing reporter derepression in mouse cells. murine LDR cells, GFP reporter derepression, 30 h. actives 0.2% (n = 280,000). AID 1865. Potency, µM (highest dose often 53.9 µM), inactives show top-dose GFP activation, actives largely listed as activators; further: % of control where 0% means no effect; nearly all actives have a fitted effect of over 60% in size
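GFP-positive cell count by laser-scanning cytometry (objects 20–120 um) after 30 h, 37 C compound exposure of murine LDR cells; reporter is CMV-GFP integrated at a silenced locus, inducible by HDAC or DNMT inhibitors.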
HTT aggregate: inhibitors of mutant huntingtin aggregate formation in PC12 cells; PC12 HttQ103-GFP aggregates, Acumen cytometry, 40 h; Potency, µM (doses to about 46.1 µM), for inactives: at the highest dose activity change, negative = inhibition, actives largely listed as inhibitors; actives 1.1% (n = 220,000); further: on the % scale 0 is the no-effect control and ±100 the full control effect; nearly all actives have a fitted effect of over 60% in size
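Aggregate formation scored by laser-scanning cytometer (488 excitation, 500–530 emission) in lysed PC12 cells expressing Q103-GFP after 100 nM tebufenozide induction; library tested in dose series, with ATPLite reagent added in the multiplex.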
HTT ATP protect: Huntington cell model cytoprotection by ATP luminescence; PC12 HTT-Q103 induced, cytoprotection, ATP luminescence, 40 h; Potency, µM (doses to about 56.4 µM), inactives show cytoprotection (ATP increase), most hits filed as activators; actives 0.14% (n = 230,000); AID 1471; further: % of control where 0% means no effect; nearly all actives have a fitted effect of over 45% in size
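Rat PC12, Q103 Htt exon1-GFP fusion, ecdysone promoter; tebufenozide inducer 100 nM final; compound titration; qHTS, 1500 cells/well; ATPlite luminescent read.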
Starred values were filed as active, the others as inactive; ? = inconclusive; nt = not tested or not shown; [ ] = remark or other dose. This is one part of a sample in which hits are shown more often than they occur. Unless noted, the call rests on the fitted dose curve; in most records, active means well fitted curve in the direction sought with a large enough effect; inconclusive means small, poorly fitted or top-dose-only effect, or another doubt; inactive means no such curve, though single readings can be large; an effect the other way counts as inactive or inconclusive. Potency means the concentration at half of the fitted maximal effect.

SMILES	PINK1 expr mod	Epigenetic reg	HTT aggregate	HTT ATP protect
CC(=O)Nc1nnc(-c2ccc3c(c2)CCCC3)o1	-0.4%	1.0%	-14.4%	-44.7%
O=S(=O)(Nc1nc2c(s1)CCCC2)c1ccc2ccccc2c1	0.0%	0.1%	11.2µM*	13.9%
O=C(Cc1ccc([N+](=O)[O-])cc1)N/N=C/c1ccc([N+](=O)[O-])o1	35.5µM*	-7.7%	26.3%[9.22 µM]	-210.9%
CCC(C)Sc1cc(-c2nc3cc(C)ccn3c2NC2CCCCC2)ccc1OC (centres undefined)	12.6µM*	nt	nt	nt
O=C(Nc1cccc(S(=O)(=O)N2CCCC2)c1)c1ccco1	0.1%	nt	nt	nt
Cc1ccc(-n2ncc3c(NCc4ccco4)ncnc32)cc1C	0.8%	-0.2%	0.005µM*	-61.7%
COc1cccc(/C=N\NC(=O)C2C(=O)NCC2c2ccccc2)c1O (centres undefined)	-1.8%	0.8%	11.2µM*	-48.1%
Cc1ccc(-c2cnc(NC(=O)CCC(=O)N3CCCCC3)n2C)cc1	5.8%[38.3 µM]	1.4%	-12.1%	-10.0%
CCCNC(=O)Nc1ccc(F)c(Cl)c1	-0.1%	1.1%	-8.9%	-19.7%
Cc1cc(-c2nnc(SCC(=O)Nc3nc(-c4ccccc4)cs3)o2)no1	-1.8%	0.0%	0.0%[9.22 µM]	18.3%[10 µM]
CC(=O)Nc1cc(OC(C)=O)c2nonc2c1OC(C)=O	-0.1%[38.3 µM]	8.7%	7.08µM*	-118.6%
Cc1[nH]n(-c2ccccc2)c(=O)c1Sc1ccc(Cl)cc1	2.4%	-0.9%	-20.0%	-9.0%
CCCc1cc(=O)oc2cc(OC(C)C(=O)NCC3CCC(C(=O)O)CC3)c(Cl)cc12 (centres undefined)	-0.4%	nt	nt	nt
CC(CC(=O)Nc1ccc(Cl)c(S(=O)(=O)N2CCOCC2)c1)c1ccccc1 (centres undefined)	1.4%	nt	nt	nt
CCOc1cc(S(=O)(=O)N2CCN(Cc3ccccc3)CC2)ccc1Br	0.2%	-1.0%	11.2µM*	-0.9%[0.074 µM]
O=C(COc1ccccc1)Nn1c(-c2ccccc2)nc2ccccc2c1=O	1.1%	-1.8%	25.5%	1.0%[10 µM]
N#Cc1c(NCc2ccccc2)ccnc1NCc1cccnc1	0.1%	4.5%	22.4µM*	11.4%[10 µM]
COc1ccc(N(C(C)C(=O)N/N=C/c2cc(Br)c(C)o2)S(C)(=O)=O)cc1 (centres undefined)	1.0%	1.7%	?	0.891µM*
NC(=O)c1cc2ccncc2c2ccccc12	2.1%	-3.1%	2.51µM*	-1.8%[10 µM]
COC(=O)NNC(=O)COc1cc(C)ccc1C	-0.7%	0.3%	4.3%	nt
Cn1c(=O)oc2cc(S(=O)(=O)NC3CCN(Cc4ccccc4)CC3)ccc21	-0.5%	0.0%	-11.2%	4.6%
C/C(=N\NC(=O)c1ccccc1F)c1ccc2c(c1)Nc1ccccc1S2	7.8%	11.2µM*	17.1%	-16.0%[10 µM]
Cc1ccc(CN2c3ccccc3-c3nc(SCC(=O)NCc4ccccc4)ncc3S2(=O)=O)cc1	-0.4%	0.3%	nt	nt
Cn1c(=N)n(CC(=O)c2ccccc2)c2ccccc21	-0.2%	-2.4%	0.9%[9.22 µM]	-48.8%[10 µM]
Cc1cc(C)c(Cn2c(=O)n(CCCCCC(=O)NCc3ccc4c(c3)OCO4)c(=O)c3sccc32)c(C)c1	0.8%	11.5%	nt	nt
SMILES	PINK1 expr mod	Epigenetic reg	HTT aggregate	HTT ATP protect
CCCC(=O)OCCNc1cc(Sc2nccn2C)c2nonc2c1[N+](=O)[O-]	1.4%	-1.8%	11.2µM*	-26.1%[10 µM]
O=C1c2ccsc2SCCN1Cc1c(Cl)cccc1Cl	-0.3%	-4.0%	22.4µM*	-98.6%[10 µM]
Cc1ccc(N=Cc2sc(O)c3ccccc23)cc1	1.3%	15.8µM*	-16.4%	2.9%[10 µM]
Cc1ccc(C(=O)NNC(=O)C2CCN(S(=O)(=O)c3ccc(Cl)cc3)CC2)cc1	7.0%	-1.6%	-7.1%	-23.8%[10 µM]
C=CCn1cccc(/C=C/C(=O)c2ccc(C(C)(C)C)cc2)c1=S	-1.8%	1.1%	25.1µM*	nt
CC(C)(C)c1ccc(-n2nc(C#N)c(Cl)cc2=O)cc1	-4.0%	0.0%	5.01µM*	-192.3%
CS(=O)(=O)c1ncc(Cl)c(C(=O)Nc2ccc(N3CCOCC3)cc2)n1	nt	0.9%	11.2µM*	-22.4%[10 µM]
O=C(Nc1nc(-c2cccs2)c(C(=O)C(F)(F)F)s1)c1ccccc1	?	1.2%	10µM*	nt
CCOC(=O)N1CCN(S(=O)(=O)c2ccc(C(=O)Nc3nnc(C)o3)cc2)CC1	1.3%	3.4%	?	3.55µM*
Cc1cc(N/N=C/c2ccc(Cl)cc2)nc(NCc2ccccc2)n1	-0.8%	0.0%	12.6µM*	nt
COc1ccc(-c2nc3ccc(C)cn3c2NCc2ccccc2)cc1SC1CCCCC1	3.2%	nt	nt	nt
O=c1[nH]c2ccccc2n1CCCSc1cnc2ccccc2n1	0.5%	0.0%	11.2µM*	-10.9%
Cc1n[nH]c(C)c1CCC(=O)N/N=C/c1cccc([N+](=O)[O-])c1	4.5%	-2.9%	25.8%	12.0%[10 µM]
c1ccc2c(c1)[nH]c1c(N3CCC4(CC3)OCCO4)ncnc12	0.0%	-0.7%	12.6µM*	-34.1%
CC(=O)Cc1nsc(NC(=O)c2ccc(-c3cc(C(F)(F)F)ccc3Cl)o2)n1	5.01µM*	-0.2%	2µM*	-0.2%
COc1ccc(C)cc1NC(=O)c1ccccc1NS(=O)(=O)c1ccc(Cl)s1	?	1.4%	4.47µM*	-71.2%
c1coc(CNc2nc(-c3ccncc3)cs2)c1	0.0%	0.0%	14.1µM*	-12.6%[10 µM]
CC(C)(C)c1ccc(-n2nc(C(N)=O)c(O)cc2=O)cc1	1.0%	-0.1%	10.4%	-33.0%
O=S(=O)(NC1=NCCC1)c1cccs1	nt	-3.4%	22.9%	-2.6%[10 µM]
Cc1cc(/C=N/O)c(C)n1-c1ccccc1	-0.8%	0.0%	-18.8%	25.9%[10 µM]
COc1ccc(N2CCn3c2nc2c3c(=O)n(CCCc3ccccc3)c(=O)n2C)c(OC)c1	4.7%[38.3 µM]	-1.1%	11.2µM*	-66.5%[0.074 µM]
CCCCn1c(NC(=O)c2ccccc2)c(C#N)c2nc3ccccc3nc21	?	1.0%	3.7%	-28.6%[10 µM]
Nc1nc(-c2ccccc2)c(-c2ccccc2)n1N	0.2%	nt	nt	nt
COc1ccc(N/N=C(\C#N)C(=N)SCc2ccccc2)cc1	-0.4%	-0.8%	7.94µM*	?
N#C/C(=C/c1ccc(Cl)cc1)c1nc(-c2ccc(Br)cc2)cs1	2.9%	0.0%	nt	nt
SMILES	PINK1 expr mod	Epigenetic reg	HTT aggregate	HTT ATP protect
O=S(=O)(Nc1cccc2ncccc12)c1cccs1	4.7%	?	12.6µM*	20.0%[10 µM]
Cc1ccc(C(=O)N(CC(=O)Nc2sc(C)c(C)c2C(N)=O)C2CCCC2)cc1	0.8%	nt	nt	nt
c1csc(-c2nn3c(Cn4nnc5ccccc54)nnc3s2)c1	1.2%[38.3 µM]	0.0%	3.9%	-4.8%[10 µM]
Cc1cc(/C=N/n2cnnc2)c(C)n1-c1ccc(OCc2ccc(Cl)cc2Cl)cc1	-4.1%	0.8%	6.31µM*	-55.2%
Cc1csc(NC(=O)CSc2nnc(-c3ccncc3)n2C)n1	15.7%[38.3 µM]	0.9%	0.0008µM*	-0.2%
Cc1cc(-c2ccccc2)nc(N/N=C/c2ccc([N+](=O)[O-])cc2)n1	9.6%	0.9%	0.0282µM*	nt
Cc1cc[n+](CC2OCc3ccccc3CO2)cc1	0.8%	-4.3%	11.4%[9.22 µM]	7.5%[10 µM]
COC(=O)c1oc2ccc(OC)cc2c1N	0.9%[38.3 µM]	-2.3%	2.82µM*	-94.3%[10 µM]
Cc1cccc(CSC(Nc2ccc(F)cc2)=C(C#N)C#N)c1	?	0.0%	4.47µM*	-18.4%[10 µM]
CCOC(=O)c1c(NC(=O)c2cc(-c3cccc(OC)c3)on2)sc2c1CCCC2	-0.6%	-0.9%	nt	nt
Cc1cc2nc(/C(C#N)=C/c3ccncc3)[nH]c2cc1C	3.9%	0.9%	17.0%	8.4%
O=C(C=Cc1ccco1)c1ccc([N+](=O)[O-])cc1	4.2%	nt	nt	nt
Cc1ccc(N=Cc2sc(O)c3ccccc23)c(C)c1	?	?	?	-9.4%[10 µM]
